Assay outcomes as filed in PubChem BioAssay.
Cycloheximide cs: counter-screen hit for Shiga toxin inhibitors, cycloheximide; max response, %; cell reporter, cycloheximide protein synthesis inhibition counterscreen; hit rate 12% among 300,000; in the data active means max response mostly above about 13%, no sharp cut-off; inactive means mostly below about 14%; further: read at 38.3 µM for the half of the compounds with a filed dose; 0% is about no effect
Pf growth 48h: P. falciparum growth inhibition at 48 hours (one generation). P. falciparum luciferase growth in erythrocytes, 48 h. Potency, µM (titrated, usually from 28.7 µM), inactives show top-dose activity change, negative = inhibition, most hits filed as inhibitors. hit rate 5.9% among 310,000. AID 504832; further: potency means the concentration at half of the fitted maximal effect; on the % scale 0 is the no-effect control and ±100 the full control effect
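Luciferase-expressing P. falciparum in infected erythrocytes (2% hematocrit, 0.1% parasitemia final) in RPMI 1640/0.5% Albumax were exposed to compound for 48 hours at 37 C, 5% CO2; growth read as luminescence.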
HCV inhibitor: blocks hepatitis C virus; Huh7.5.1 HCVcc-Cre infection, luciferase reporter, 44 h; Potency, µM (series often up to 41.8 µM), for inactives: top-dose activity change, negative = inhibition, actives largely listed as inhibitors; hit rate 3.4% among 340,000; AID 651820; further: potency means the concentration at half of the fitted maximal effect; on the % scale 0 is the no-effect control and ±100 the full control effect
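1,000 cells/well; 4 h culture; + compound; + HCVcc-Cre (~0.5 moi); 44 h; luciferase substrate, RT 15 min; read 15 sec.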
AMA1-RON2 inh: inhibitors of Plasmodium falciparum AMA1-RON2 interaction; AlphaScreen AMA1-biotinylated RON2 peptide binding; Potency, µM (series often up to 58.2 µM), for the others: top-dose activity change, negative = inhibition, most hits filed as inhibitors; hit rate 0.2% among 360,000;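 further: potency means the concentration at half of the fitted maximal effect; 0% = vehicle wells and -100% = peptide control; nearly all actives have a fitted effect of over 45% in size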
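AMA1 (3D7) with his tag at 25 nM final met compounds first, then biotinylated RON2 peptide at 25 nM; detection used donor plus acceptor beads, 10 µg/mL apiece, read by AlphaScreen after 30 min at room temperature.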
Pf growth 96h: P. falciparum growth inhibition at 96 hours; P. falciparum luciferase reporter growth, 96 h; Potency, µM (series often up to 28.7 µM), for the others: top-dose activity change, negative = inhibition, most hits filed as inhibitors; hit rate 6.9% among 320,000; further: potency means the concentration at half of the fitted maximal effect; on the % scale 0 is the no-effect control and ±100 the full control effect
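Readout is luminescence from an integrated firefly luciferase in P. falciparum. Red cells, 2% hematocrit and 0.05% parasitemia final, were cultured with compound through two parasite generations (96 hours) at 37 C, 5% CO2.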
Shiga inhibitor: inhibitors of Shiga toxin in Vero cells | inhibition, % at 38.7 µM | hit rate 9.2% among 290,000 | Vero cells, Shiga toxin protein synthesis inhibition reporter; in the data active means inhibition mostly above about 28%, no sharp cut-off; inactive means mostly below about 43%; further: 0% is about no effect
* marks the source's active call; other numbers are inactive results; i = inactive; ? = inconclusive; / = not tested or not shown; [ ] = dose if it differs, or a comment. Most compounds without a hit are left out; they make up all but 21% or so of the library. Unless noted, the call rests on the fitted dose curve; in most records, active means well fitted curve in the direction sought with a large enough effect; inconclusive means small, poorly fitted or top-dose-only effect, or another doubt; inactive means no such curve, though single readings can be large; an effect the other way counts as inactive or inconclusive.

SMILES | Cycloheximide cs | Pf growth 48h | HCV inhibitor | AMA1-RON2 inh | Pf growth 96h | Shiga inhibitor
O=C(O)/C=C/c1ccc(S(=O)(=O)NCc2ccco2)cc1 | 5 | 22% | 11% | -4% | ? | 12
Fc1ccc(-c2csc(Nc3ccccn3)n2)cc1 | 48* | 241% | ? | -1% | 2% | 92*
CC(C)c1nnc(SCC(=O)NC(C)(C)C)n1C | -2 | 27% | -8% | 25% | ? | 18
COc1cccc(C(=O)NN2C(=S)N(c3ccccc3)C(=O)C2CC(N)=O)c1 (stereo not drawn) | 43* | 147% | 2% | 71% | 306% | 50*
Cc1[nH]nc(-c2ccc(O)cc2O)c1-c1nc2ccccc2s1 | -6 | 28% | ? | 49% | 23% | 12
Cc1nnc(N2C(=O)C(O)=C(C(=O)c3ccco3)C2c2ccc(F)cc2)s1 (stereo not drawn) | -2 | -4% | 4% | 8% | ? | -5
Cc1ccc(NS(=O)(=O)c2ccc3c(c2)NC(=O)CO3)cc1C | -14 | 18% | -14% | -5% | 9.3µM* | -3
CO/C=C\C=C/c1nnn(-c2ccc(Cl)cc2)n1 | 41* | 39% | -3% | ? | 31% | 70*
O=C(Cc1ccc(F)cc1)Nc1nnc(-c2ccc(F)cc2)o1 | 19 | ? | 3% | 77% | ? | 2
CCCOc1ccc(/C(O)=C2/C(=O)C(=O)N(CCCn3ccnc3)C2c2ccc(C)o2)cc1 (stereo not drawn) | -2 | 13% | 7% | 43% | 23% | 11
COC(=O)c1ccc(NC(=O)c2cc(-c3ccncc3)nc3ccccc23)cc1 | / | ? | 10µM* | -8% | ? | /
CC1Sc2ccc(C(=O)O)cc2NC1=O (stereo not drawn) | 7 | 7% | 17% | 4% | / | 30
Cc1cc(C)nc(NC(=O)c2ccc(OC(C)C)cc2)n1 | 7 | / | 23% | 0% | ? | 32
COc1ccc(CNC(=O)COc2cc3c(c4oc(=O)cc(C)c24)CCC(C)(C)O3)cc1 | -3 | ? | 7.1µM* | 8% | 8.3µM* | -11
COC(=O)c1ccccc1NC(=O)C1CC(=O)N(c2ccc(C)c(C)c2)C1 (stereo not drawn) | 3 | / | -9% | 7% | 4.1µM* | -8
Cc1cc(C2=NNC(=NC3CCCCC3)SC2)c(C)n1-c1c(C)n(C)n(-c2ccccc2)c1=O | -2 | 6.6µM* | -27% | 51% | 13µM* | -8
Cc1cccc(C(=O)N[C@@H]2c3ccccc3C[C@@H]2O)n1 | / | / | 7% | -4% | / | /
O=C(C[n+]1ccc(Cc2ccccc2)cc1)Nc1ccccc1 | 25 | -29% | 2% | 4% | ? | 39*
CCN1C(=NCc2cccc(Cl)c2)N[C@@H](c2cccc(F)c2)C(C(=O)OC)=C1C | -4 | ? | -13% | -3% | ? | -3
CN(CC(=O)Nc1ccc(F)cc1)C(=O)CN1C(=O)c2ccccc2C1=O | / | 6% | 21% | 0% | ? | /
COc1cccc(Nc2nc(C(N)C3CCCCC3)cs2)n1 (stereo not drawn) | / | / | / | 32% | / | /
O=c1c2cc(NC(=S)NC3CCCCC3)ccc2nc2n1CCCCC2 | 2 | ? | ? | 2% | ? | 12
O=C(N/C(=N\O)c1ccccc1)Nc1ccc(Cl)cc1 | 26 | 24% | 0% | -1% | / | 48*
O=S(=O)(NCC[C@@H]1CC[C@H](NS(=O)(=O)c2cccc(F)c2)[C@@H](CO)O1)c1cccc(F)c1 | / | / | / | 33% | / | /
COC(=O)c1cc(S(=O)(=O)N2CCN(c3cccc(Cl)c3)CC2)c[nH]1 | -4 | 15% | ? | 0% | ? | -2
SMILES | Cycloheximide cs | Pf growth 48h | HCV inhibitor | AMA1-RON2 inh | Pf growth 96h | Shiga inhibitor
CCOc1ccccc1NC(=O)c1cc(S(=O)(=O)N2CCOCC2)ccc1C | 0 | -10% | 10% | 3% | 12µM* | 8
O=C(Nc1ccc(OC(F)F)cc1)c1cc(S(=O)(=O)N2CCOCC2)ccc1F | 1 | -16% | 0% | 10% | -19% | -7
Cn1ccc(C(=O)N/N=C/c2c[nH]c3ccccc23)n1 | 45* | 41% | 7% | -1% | ? | 59*
COc1ccc(OCCSc2ncnc3nc[nH]c23)cc1 | 37* | / | ? | 42% | ? | 36
CN(C)S(=O)(=O)c1cccc(NC(=O)c2c[nH]c3ccccc23)c1 | 16* | -16% | ? | 2% | -12% | 64*
COc1cccc(-c2sc3ccc(OC)cc3c2-c2cnc(N3CCOCC3)nc2)c1 | / | / | / | -6% | / | /
Cc1cc(Cl)ccc1C(O)c1ncc(-c2ccc(C(F)(F)F)cc2)[nH]1 (stereo not drawn) | / | / | / | -13% | / | /
O=C(NC(=S)Nc1ccc(Cl)cc1)c1ccccc1 | 89* | 82% | 3% | -9% | 116% | 72*
COc1ccc(C(CNC(=O)c2ccco2)N2CCCC2)cc1 (stereo not drawn) | / | 69% | ? | 17% | 97% | /
O=C(CSc1n[nH]c(-c2ccccc2)n1)Nc1ccccc1O | -2 | 0% | / | 23% | -4% | 10
COC(=O)CSc1nc2ccc(N)cc2s1 | 19* | 11% | 4% | -8% | 3% | 25
CCOC(=O)C1=CCN(S(=O)(=O)c2ccccc2C)C1c1cccc(Cl)c1 (stereo not drawn) | / | / | / | 1% | / | /
COc1ccc(C2(CNC(=O)c3cccc([N+](=O)[O-])c3)CCOCC2)cc1OC | -2 | 0% | 10% | 0% | 162% | -10
N#CCC(=O)Nc1ccc(C(=O)Nc2cccc(S(=O)(=O)N3CCCC3)c2)cc1 | / | / | / | 1% | / | /
CCC(=O)Nc1ccc(C(=O)Nc2cccc(C)n2)cc1 | 35* | 121% | 17% | -14% | 156% | 62*
O=C(N/N=C/c1ccc(OCc2ccccc2)cc1)c1ccncc1 | 13* | 3% | 1% | 27% | ? | 81
CCOc1ccc(NC(=O)COC(=O)c2cc(C)oc2C)cc1 | / | / | ? | -9%[11.6 µM] | / | /
CCCCOC(=O)c1ccc(NC(=O)c2ccoc2C)cc1 | 29* | -51% | ? | -12% | -3% | 70*
COC(=O)C1=C(c2ccc(-c3ccccc3)c(F)c2)C[C@@H]2CC[C@H]1N2C(=O)N1CCC(O)CC1 | / | ? | ? | -5% | ? | /
O=C(N/N=C/c1c(O)n(CCC2=CCCCC2)c(=O)[nH]c1=O)c1ccccc1 | 27* | 25% | 4% | 27% | ? | 21
